This is part of a sample that, as a whole, favours compounds with a hit. Of some 83,000 tested, about 20% had one in any assay.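 Results are percent growth after 48 hours of single-concentration exposure. 100 means growth as in untreated cells, lower positive values show inhibition; negative values down to -100 show cell death.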 A number with no mark means an inactive call. Calls of active or inactive are those of the source.
These molecules were tested on OVCAR-8 ovarian (assay: NCI-60 one-dose screen, 48 h (100 = growth as untreated, 0 = no growth, -100 = all killed)). Conditions: 10 µM.
Procedure: Growth inhibition of the OVCAR-8 human tumor cell line is measured as a screen for anti-cancer activity. Cells are grown in 96 well plates and exposed to the test compound for 48 hours. Compounds are tested at a single concentration, which is 10^-5 M for most compounds. The reported endpoint is percent growth (GI% or GIPRCNT), where numbers from 0 - 100% represent growth inhibition, and numbers from -100% - 0 represent cell death. For example, a value of 40 represents 60% growth inhibition. A value of 0 means no net growth occurred over the course of the experiment. A value of -40 indicates 40% of cells at the beginning of the experiment died by the end of the experiment. A value of -100 means all cells are dead at the end of the experiment.
NCI-60 Human Tumor Cell Lines Screen was performed using the standard one-dose NCI protocol, which is described in more detail at https://dtp.cancer.gov/discovery_development/nci-60/default.htm.
Compounds with GIPRCNT values below 10 were considered active. Activity score was based on GIPRCNT using the following formula: […]
Score is 0 for GIPRCNT values of 100 or above, 50 for GIPRCNT values of 0, and 100 for GIPRCNT values of -100.
Work on `CN(C)c1cccc2c(S(=O)(=O)Nc3cccc(-c4csc(NC(=O)CCCCCN5CCN(c6cc7c(cc6F)C(=O)N(C6CCC(=O)NC6=O)C7=O)CC5)n4)c3)cccc12` (stereo not given) yielded a growth of 94.6%. Work on `CC(C)Sc1nc(NC2CC2)c(C#N)c(-c2ccccc2)n1` yielded a growth of 30.8%. For `O=C(NO)c1ccc(Cn2ccc3c(NCc4ccccc4)ncnc32)cc1`, the growth was -37.8% (active). `O=C(Nc1cccc(-c2cn(-c3ccc4oc(=O)ccc4c3)nn2)c1)Nc1cc(C(F)(F)F)cc(C(F)(F)F)c1` gave a growth of 34.6%. For `CCCn1c(=O)c2[nH]c(-c3ccc(OCc4nc5ccc(C)cc5[nH]4)cc3)nc2n(CCC)c1=O`, the growth was 17.3%. Molecule `COc1ccc(NC(=O)CSc2nnc(-c3ccc4nc(-c5ccc(Cl)cc5)[nH]c4c3)o2)cc1` has a growth of 14.1%. In the case of `O/N=C(\CSc1nnc(-c2c[nH]c3ccccc23)n1-c1ccccc1)c1ccc(Br)cc1`, the growth is reported as -41.7% (active). `COc1ccc2nc(Cl)c(-c3cc(-c4ccccc4)nc(=S)[nH]3)cc2c1` gave a growth of 68.2%. For `COc1csc(/C=N/NC(=O)c2[nH]c3ccc(Br)cc3c2-c2ccccc2)c1`, the growth was 2.26% (active). In the case of `COC1=C[C@]23CCC(=O)N2CCc2cc4c(cc2[C@@H]3[C@@H]1OC(=O)CCCC(C)C)OCO4`, the growth is reported as 73.9%. Molecule `Cc1ccc2nc(-c3ccc(-c4nnc(SCC(=O)Nc5ccc(Br)cc5)o4)cc3)[nH]c2c1` has a growth of 20.4%. `CC(=O)NS(=O)(=O)c1ccc(NC(=O)CSC2=NC(c3ccccc3)C(C(C)=O)=C(C)N2)cc1` (stereo not given) was tested, and the growth was 115%. `CC(=O)Nc1nc(-c2ccc(N3CCN(C)CC3)c(NS(=O)(=O)c3cccc4c(N(C)C)cccc34)c2)cs1` showed a growth of 76.7%. With `Brc1ccc(/C=N/Nc2ncnc3sc4c(c23)CCN(Cc2ccccc2)C4)cc1` the growth was 3.8% (active). For `O=C(CNc1nc(-c2ccccc2)cs1)Nc1ccc([N+](=O)[O-])cc1`, the growth was 17.7%. With `Cc1ccc(CNC(=O)Cc2ccc3c(c2)CN(C2CCC(=O)NC2=O)C3=O)cc1` (stereo not given) the growth was 1.57% (active). `Cc1ccc(C(C)C)cc1NC(=O)c1ccccc1O` showed a growth of 59.1%. With `COc1cc2c(cc1OC)/C(=C\c1sc(Nc3ccc(O)cc3)nc1O)C(C(=O)O)=N2` the growth was 22.8%. Work on `COc1cnc2c(c1)C(=O)c1c-2n(CCCNCCO)c(=O)c2cc(OC)c(OC)cc12` yielded a growth of 30.4%. Work on `CN1C(=O)/C(=C/c2nccs2)SC1=S` yielded a growth of 91.5%. Work on `CNC(=O)c1cc(-c2ccc(NC(=O)Nc3ccc(C)cc3)cc2)nc2cccnc12` yielded a growth of 97.8%. For `CC(=O)c1ccc(Nc2nc(SCCC(C)C)nc(-c3ccc(F)cc3)c2C#N)cc1`, the growth was 8.35% (active). Molecule `O=C(NO)c1ccc(CNC(=O)[C@H]2Cc3c([nH]c4ccccc34)[C@H](c3ccc(Cl)cc3)N2)cc1` has a growth of 16.1%. `O=c1oc2ccc(-c3ccc(F)cc3F)cc2c(=O)n1-c1ccc(F)c(Cl)c1` was tested, and the growth was 3.87% (active). Molecule `O=C(Nc1nc2ccc([N+](=O)[O-])cc2s1)Nc1ccccc1I` has a growth of 11%. In the case of `O=c1[nH]c2ccccc2cc1CSc1ccc(Nc2nccc(-c3ccc4ccccc4c3)n2)cc1`, the growth is reported as -28% (active). Work on `Cc1ccc(C(=O)N/C(=C2/OCCN2C)[P+](c2ccccc2)(c2ccccc2)c2ccccc2)cc1` yielded a growth of 80.5%. `O=C(NO)c1ccc(CNC(=O)[C@H]2Cc3c([nH]c4ccccc34)[C@H](c3ccccc3)N2)cc1` was tested, and the growth was 24.7%. Molecule `O=C(CSc1nnc(-c2c[nH]c3ccccc23)n1-c1ccccc1)Nc1ccc(C(=O)/C=C/c2ccc(Cl)cc2)cc1` has a growth of 85.5%. `Cc1cccc2cc(-c3cc(-c4ccccc4)nc(=O)[nH]3)c(Cl)nc12` was tested, and the growth was 72.8%. `CCOC(=O)CNC(=O)CN(Cc1ccccc1)C(=O)[C@@]1(C)CCC[C@]2(C)[C@H]3C[C@H]4C(C(C)C)=C[C@]3(CC[C@H]21)[C@@H]1C(=O)OC(=O)[C@@H]14` showed a growth of 55.9%. `Cc1ccc(-c2nc(Nc3ccccc3C(=O)O)c3ccccc3n2)cc1` showed a growth of 30.5%. In the case of `C=C1CCC2C3(C)COC(c4c(F)cccc4F)OC3CCC2(C)C1CC(O)C1=CCOC1=O` (stereo not given), the growth is reported as 7.07% (active). With `O=C(CNc1nc(-c2ccccc2)cs1)Nc1cccc([N+](=O)[O-])c1` the growth was -11.1% (active). For `Cc1ccc(-c2nc3ccc(C(=O)N=Nc4c(O)[nH]c5ccc([N+](=O)[O-])cc45)cc3[nH]2)cc1`, the growth was 75.3%. `COc1ccc2[nH]c(O)c(N=NC(=O)COc3ccc(NC(=O)Nc4ccc(Cl)cc4)cc3)c2c1` was tested, and the growth was -28.6% (active). In the case of `COc1ccc2[nH]c(=O)c(CSc3nccc(-c4ccc(Cl)cc4)n3)cc2c1`, the growth is reported as -10.4% (active). `CN1CCO/C1=C(/NC(=O)c1ccc(Cl)cc1)[P+](c1ccccc1)(c1ccccc1)c1ccccc1` was tested, and the growth was 89%. In the case of `CC1=C2C(=C[C@@](C)(CO)[C@@H]2O)/C(=N\N)[C@](C)(O)C12CC2`, the growth is reported as 1.18% (active). Molecule `O=C(CSc1nnc(-c2c[nH]c3ccccc23)n1-c1ccccc1)c1ccccc1` has a growth of 14.7%.
